Results taken from PubChem BioAssay (NCATS).
Results filed as inconclusive are left out. The source made the active and inactive calls. Unless noted, calls follow the shape of the dose curve; as a rule, active = well fitted curve in the direction sought with a large enough effect; inconclusive = small, poorly fitted or top-dose-only effect, or another doubt; inactive = no such curve, though single readings can be large; an effect the other way counts as inactive or inconclusive.

Columns and labels:
[1] = biological target: Lysosomal acid glucosylceramidase (Homo sapiens) (UniProt P04062); test: Glucocerebrosidase-p2 (AID 348; in the data active = potency below about 10 µM; also: potency is read from the fitted curve at half-maximal effect); settings: purified GBA, blue fluorogenic substrate, 40 min
Procedure, shortened: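 Normal human glucocerebrosidase (0.2 nM) with blue fluorogenic substrate (80 uM final) in citrate/phosphate pH 5.9 with 10mM sodium taurocholate, 0.01% tween-20; 40 min RT, NaOH/glycine stop; fluorescence Ex 365/Em 440; AC50 from a titration from 0.6 nM upwards.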

[2] = AP1 Signaling Pathway (AID 357; active = well fitted curve in either direction with a large enough effect, not every such curve was filed as active;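 also: ME-180 reporter cells stimulated with EGF at its EC50 level; % is scaled to controls: 0 for no effect and ±100 for the full control effect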); settings: ME-180 AP-1-bla reporter, EGF-induced, beta-lactamase ratio, 5 h; at 7.69 µM (top of the series) unless noted
Procedure, shortened: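 Read-out was the 460nm/530nm emission ratio (excitation 405nm) after CCF4 loading for 2.5 hours at room temperature. Cells carried an AP-1-driven beta-lactamase reporter, were stimulated with EC50 EGF plus compound for 5 hours, and AC50 values came from titrations.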

[3] = Stat Signaling Pathway (AID 446; active = well fitted curve in either direction with a large enough effect, not every such curve was filed as active;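 also: ME-180 cervical cancer cells given 40 pM IL-6 alongside compound; SIE-controlled beta-lactamase reporter measured as 460/530 nm FRET emission ratio; % is scaled to controls: 0 for no effect and ±100 for the full control effect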); settings: ME-180 (cervical carcinoma) SIE beta-lactamase reporter, IL-6 stimulated, 5 h; at 7.69 µM (top of the series) unless noted
Procedure, shortened: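 Normalization used AC90 stimulation (300 pM IL-6) and AC90 inhibition (125 nM pan-JAK inhibitor at 40 pM IL-6). The underlying signal is SIE-driven beta-lactamase in ME-180 cells after 5 h IL-6 exposure with compound.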

[4] = biological target: 3',5'-cyclic-AMP phosphodiesterase 4B (Homo sapiens) (UniProt Q07343); test: qHTS Assay for Inhibitors of PDE-IV (AID 607; active = well fitted activation curve with a large enough effect in the main read-out, with a control signal flat, not every such curve was filed as active; also: % of control where 0% means no effect); settings: HEK293 ACTOne CNG channel cells, membrane potential fluorescence; series mostly up to 22.9 µM
Procedure, shortened: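 HEK293 ACTOne cells with CNG channel (1000/well), endogenous PDE4; membrane potential dye, compounds up to 22.9 uM final. Fluorescence Ex 535/Em 590; RO 20-1724 (100 uM final) as reference.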

[5] = biological target: ATP-dependent 6-phosphofructokinase (Trypanosoma brucei brucei) (UniProt O15648); test: qHTS Assay to Find Inhibitors of T. brucei phosphofructokinase: hit validation (AID 492961);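 also: luminescence reports ADP formed as PFK phosphorylates fructose-6-phosphate with ATP; % is scaled to controls: 0 for no effect and ±100 for the full control effect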; settings: T. brucei PFK, ADP-Glo luminescence; series mostly up to 51.4 µM
Procedure, shortened: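 PFK 1.25 nM, F6P 0.5 mM, ATP 0.1 mM, MgCl2 5 mM, 0.1 M TEA pH 8.0, Tween20 0.01%, BSA 0.1%; 45 min RT. ADP-Glo two-step detection, luminescence. qHTS titration; curve fitting with curve-class categorization.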

[6] = biological target: Luciferin 4-monooxygenase (Photinus pyralis) (UniProt P08659); test: Biochemical firefly luciferase enzyme assay for NPC (AID 624030);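 also: purified P. pyralis luciferase at 10 nM with luciferin and ATP substrate; 0% = DMSO and -100% = full luciferase inhibition by PTC124 control; nearly all actives have a fitted effect of over 70% in size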; settings: purified P. pyralis luciferase, luminescence, 5 min; series mostly up to 58.6 µM
Procedure, shortened: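 Counter-screen for direct inhibition of the luciferase enzyme by approved-drug library compounds, run at 10 nM enzyme in 50 mM Tris acetate (final). Luminescence was read within 5 min of enzyme-buffer addition and normalized to PTC124 versus DMSO (0%).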

[7] = S16 Schwann cell viability assay (CellTiter-Glo assay) (AID 624031); settings: S16 rat Schwann cells viability, 24 h; series mostly up to 57.5 µM;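 also: cellular ATP luminescence as a viability measure; plate controls were DMSO-treated cells for no effect and cell-free wells for full effect; nearly all actives have a fitted effect of over 70% in size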
Procedure, shortened: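 Native S16 rat Schwann cells, 500-750 cells/well in DMEM with 10% FBS, dosed with compound after overnight culture and incubated 24h at 37 degree Celsius/5% CO2. Viability by CellTiter-Glo luminescence; % activity normalized to no-cell wells and DMSO-treated cells.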

[8] = S16 Schwann cell PMP22 intronic element firefly luciferase assay (AID 624032); settings: S16 rat Schwann cells, PMP22 element FLuc, 24 h; series mostly up to 57.5 µM;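 also: plate controls were DMSO for no effect and PTC124 positive control mean for full effect; nearly all actives have a fitted effect of over 30% in size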
Procedure, shortened: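 Rat S16 Schwann cells stably carrying a PMP22 intronic element-driven Fluc reporter were seeded overnight, then exposed to compounds for 24 h at 37 °C. Luminescence was normalized to PTC124 (positive control) and DMSO (0% activity).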

[9] = S16 Schwann cell PMP22 intronic element beta-lactamase assay (AID 624044; calls by dose curve;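 also: 0% = DMSO and -100% = potassium clavulanate positive control; nearly all actives have a fitted effect of over 15% in size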); settings: S16 rat Schwann cells, PMP22 element beta-lactamase FRET, 24 h; series mostly up to 38.3 µM
Procedure, shortened: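 Beta-lactamase reporter under a PMP22 intronic regulatory element in stable S16 rat Schwann cells; 24 h compound exposure. 460 nm blue signal normalized between DMSO (0%) and potassium clavulanate, with 535 nm FRET tracking viability; curves classed by r2 and response.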

[10] = qHTS profiling for inhibitors of Plasmodium falciparum proliferation (AID 504749);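 also: 0% = DMSO vehicle and full inhibition = artemisinin control; nearly all actives have a fitted effect of over 60% in size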; settings: P. falciparum in erythrocytes, SYBR Green DNA, 72 h, at 28.7 µM (top of the series)
Procedure, shortened: (§1)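 Fluorescence of SYBR Green-bound parasite DNA, read at 485/535 nm, served as the growth measure. Infected erythrocytes were cultured with compound 72 h; artemisinin (0.29 uM) and DMSO wells defined the normalization range.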

3D7 = test: as above; settings: P. falciparum in erythrocytes, SYBR Green DNA, 72 h; series mostly up to 28.7 µM
Procedure, shortened: as §1

7G8 = test: as above; settings: P. falciparum in erythrocytes, SYBR Green DNA, 72 h; series mostly up to 28.7 µM
Procedure, shortened: as §1

AA1029 = test: as above; settings: P. falciparum in erythrocytes, SYBR Green DNA, 72 h; series mostly up to 28.7 µM
Procedure, shortened: as §1

AS120 = test: as above; settings: P. falciparum in erythrocytes, SYBR Green DNA, 72 h; series mostly up to 28.7 µM
Procedure, shortened: as §1

ATS189 = test: as above; settings: P. falciparum in erythrocytes, SYBR Green DNA, 72 h; series mostly up to 28.7 µM
Procedure, shortened: as §1

ATS95 = test: as above; settings: P. falciparum in erythrocytes, SYBR Green DNA, 72 h; series mostly up to 28.7 µM
Procedure, shortened: as §1

C2A = test: as above; settings: P. falciparum in erythrocytes, SYBR Green DNA, 72 h; series mostly up to 28.7 µM
Procedure, shortened: as §1

CP185 = test: as above; settings: P. falciparum in erythrocytes, SYBR Green DNA, 72 h; series mostly up to 28.7 µM
Procedure, shortened: as §1

CP191 = test: as above; settings: P. falciparum in erythrocytes, SYBR Green DNA, 72 h; series mostly up to 28.7 µM
Procedure, shortened: as §1

CP192 = test: as above; settings: P. falciparum in erythrocytes, SYBR Green DNA, 72 h; series mostly up to 28.7 µM
Procedure, shortened: as §1

CP194 = test: as above; settings: P. falciparum in erythrocytes, SYBR Green DNA, 72 h; series mostly up to 28.7 µM
Procedure, shortened: as §1

CP201 = test: as above; settings: P. falciparum in erythrocytes, SYBR Green DNA, 72 h; series mostly up to 28.7 µM
Procedure, shortened: as §1

CP203 = test: as above; settings: P. falciparum in erythrocytes, SYBR Green DNA, 72 h; series mostly up to 28.7 µM
Procedure, shortened: as §1

CP211 = test: as above; settings: P. falciparum in erythrocytes, SYBR Green DNA, 72 h; series mostly up to 28.7 µM
Procedure, shortened: as §1

CP215 = test: as above; settings: P. falciparum in erythrocytes, SYBR Green DNA, 72 h; series mostly up to 28.7 µM
Procedure, shortened: as §1

CP217 = test: as above; settings: P. falciparum in erythrocytes, SYBR Green DNA, 72 h; series mostly up to 28.7 µM
Procedure, shortened: as §1

CP237 = test: as above; settings: P. falciparum in erythrocytes, SYBR Green DNA, 72 h; series mostly up to 28.7 µM
Procedure, shortened: as §1

CP238 = test: as above; settings: P. falciparum in erythrocytes, SYBR Green DNA, 72 h; series mostly up to 28.7 µM
Procedure, shortened: as §1

CP247 = test: as above; settings: P. falciparum in erythrocytes, SYBR Green DNA, 72 h; series mostly up to 28.7 µM
Procedure, shortened: as §1

CP250 = test: as above; settings: P. falciparum in erythrocytes, SYBR Green DNA, 72 h; series mostly up to 28.7 µM
Procedure, shortened: as §1

CP252 = test: as above; settings: P. falciparum in erythrocytes, SYBR Green DNA, 72 h; series mostly up to 28.7 µM
Procedure, shortened: as §1

CP256 = test: as above; settings: P. falciparum in erythrocytes, SYBR Green DNA, 72 h; series mostly up to 28.7 µM
Procedure, shortened: as §1

CP260 = test: as above; settings: P. falciparum in erythrocytes, SYBR Green DNA, 72 h; series mostly up to 28.7 µM
Procedure, shortened: as §1

3',5'-cyclic-AMP phosphodiesterase 4B (Homo sapiens), sequence (Q07343 whole entry, looked up): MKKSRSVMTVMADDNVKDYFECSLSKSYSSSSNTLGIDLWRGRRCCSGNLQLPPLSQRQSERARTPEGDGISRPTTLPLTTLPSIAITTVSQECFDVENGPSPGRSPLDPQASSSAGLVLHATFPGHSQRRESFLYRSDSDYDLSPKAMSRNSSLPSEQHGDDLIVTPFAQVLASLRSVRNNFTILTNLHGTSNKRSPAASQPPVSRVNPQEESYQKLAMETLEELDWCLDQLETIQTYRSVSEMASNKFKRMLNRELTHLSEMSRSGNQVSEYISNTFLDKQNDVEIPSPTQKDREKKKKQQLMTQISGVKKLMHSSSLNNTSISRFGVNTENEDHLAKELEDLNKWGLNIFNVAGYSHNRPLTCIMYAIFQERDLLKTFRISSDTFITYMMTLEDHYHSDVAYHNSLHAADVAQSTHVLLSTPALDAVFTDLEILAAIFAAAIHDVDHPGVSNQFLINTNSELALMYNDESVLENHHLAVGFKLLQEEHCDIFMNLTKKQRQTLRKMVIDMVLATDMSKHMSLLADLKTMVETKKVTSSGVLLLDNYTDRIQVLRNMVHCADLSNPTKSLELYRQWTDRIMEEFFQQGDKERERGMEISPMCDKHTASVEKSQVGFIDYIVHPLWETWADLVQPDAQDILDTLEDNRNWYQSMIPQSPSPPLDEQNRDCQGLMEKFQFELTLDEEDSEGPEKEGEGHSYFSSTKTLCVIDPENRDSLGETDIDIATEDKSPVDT
Luciferin 4-monooxygenase (Photinus pyralis), sequence (P08659 whole entry, looked up): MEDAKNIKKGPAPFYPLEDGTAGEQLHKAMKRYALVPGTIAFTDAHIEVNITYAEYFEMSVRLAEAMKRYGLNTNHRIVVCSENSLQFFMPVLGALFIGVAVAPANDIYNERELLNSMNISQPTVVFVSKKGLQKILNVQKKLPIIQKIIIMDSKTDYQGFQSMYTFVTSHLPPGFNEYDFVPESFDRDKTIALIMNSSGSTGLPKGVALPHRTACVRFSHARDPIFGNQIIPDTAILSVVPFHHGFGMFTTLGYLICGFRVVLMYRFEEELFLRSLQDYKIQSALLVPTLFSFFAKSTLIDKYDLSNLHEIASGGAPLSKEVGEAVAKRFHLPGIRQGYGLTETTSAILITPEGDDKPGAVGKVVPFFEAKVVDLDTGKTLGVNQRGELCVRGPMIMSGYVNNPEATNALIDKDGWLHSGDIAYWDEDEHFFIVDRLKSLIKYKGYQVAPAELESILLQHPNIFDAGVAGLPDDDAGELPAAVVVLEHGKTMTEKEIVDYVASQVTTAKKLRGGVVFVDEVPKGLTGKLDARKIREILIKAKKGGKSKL
Lysosomal acid glucosylceramidase (Homo sapiens), sequence (P04062 whole entry, looked up): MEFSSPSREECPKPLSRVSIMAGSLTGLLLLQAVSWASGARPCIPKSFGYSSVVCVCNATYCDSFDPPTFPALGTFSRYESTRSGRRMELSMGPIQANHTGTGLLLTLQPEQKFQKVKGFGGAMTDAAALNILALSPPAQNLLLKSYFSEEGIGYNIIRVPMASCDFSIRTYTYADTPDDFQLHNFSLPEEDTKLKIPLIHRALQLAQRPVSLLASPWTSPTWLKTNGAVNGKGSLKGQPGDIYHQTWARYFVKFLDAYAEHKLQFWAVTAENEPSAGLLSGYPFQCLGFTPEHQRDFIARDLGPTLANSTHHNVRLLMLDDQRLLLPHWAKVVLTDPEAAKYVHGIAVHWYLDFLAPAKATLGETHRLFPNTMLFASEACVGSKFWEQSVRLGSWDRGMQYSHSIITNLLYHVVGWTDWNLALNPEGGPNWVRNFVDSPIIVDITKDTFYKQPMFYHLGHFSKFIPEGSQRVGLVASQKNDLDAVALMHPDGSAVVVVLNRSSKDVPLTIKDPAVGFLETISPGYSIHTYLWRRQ
ATP-dependent 6-phosphofructokinase (Trypanosoma brucei brucei), sequence (O15648 whole entry, looked up): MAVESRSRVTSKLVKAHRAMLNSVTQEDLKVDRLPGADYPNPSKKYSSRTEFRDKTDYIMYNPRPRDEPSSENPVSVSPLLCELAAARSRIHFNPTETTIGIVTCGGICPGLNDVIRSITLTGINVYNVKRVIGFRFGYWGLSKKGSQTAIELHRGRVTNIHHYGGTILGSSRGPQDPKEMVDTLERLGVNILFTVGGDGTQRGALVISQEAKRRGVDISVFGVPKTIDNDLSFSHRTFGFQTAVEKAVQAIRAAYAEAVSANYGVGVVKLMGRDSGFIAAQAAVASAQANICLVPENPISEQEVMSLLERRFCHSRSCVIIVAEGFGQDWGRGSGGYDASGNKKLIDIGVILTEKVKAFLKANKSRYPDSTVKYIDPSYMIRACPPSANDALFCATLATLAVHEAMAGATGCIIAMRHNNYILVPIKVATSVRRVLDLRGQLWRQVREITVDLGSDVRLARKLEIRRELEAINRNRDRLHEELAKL

CN1[C@@H]2CC(OC(=O)[C@@H](CO)c3ccccc3)C[C@@H]1[C@H]1O[C@H]12 (some centres undefined)
inactive: Potency [1] > 11.4 µM | activity change, negative = inhibition [2] 20.3% | activity, negative = inhibition [3] 6.14% | Potency [4] | outcome [5] | outcome [6] | Potency [7] | Potency [8] | outcome [9] | activity, negative = inhibition ([10]; parasite line A) 11.4% | activity, negative = inhibition ([10]; parasite line B) 4.71% | Potency (3D7) | Potency (7G8) | Potency (AA1029) | Potency (AS120) | Potency (ATS189) | Potency (ATS95) | Potency (C2A) | Potency (CP185) | Potency (CP191) | Potency (CP192) | Potency (CP194) | Potency (CP201) | Potency (CP203) | Potency (CP211) | Potency (CP215) | Potency (CP217) | Potency (CP237) | Potency (CP238) | Potency (CP247) | Potency (CP250) | Potency (CP252) | Potency (CP256) | Potency (CP260)
